Measurements as given in PubChem BioAssay AID1224921 (Broad Institute, 2016).
The campaign covered roughly 1,400 compounds. About 350 (25%) were called active. Roughly 2% stayed inconclusive and do not appear here. No rule for the calls is given here. A selection follows. Results with a measured potency or affinity are listed apart.

assay: C. difficile growth inhibition, confirmation, 4-point retest (AID 1224921); details: Clostridioides difficile clinical isolate growth, OD600, 24 h, hits give low values; at 30 µM unless noted;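 also: plate controls were DMSO wells for no effect and levofloxacin 16 µg/mL wells for full effect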

Max activity, inactive:
O=C(Nc1ccc2c(c1)OCO2)N[C@@H]1C=C[C@H](CC(=O)N2CCN(c3ccccc3)CC2)O[C@H]1CO 18.2%, CO[C@@H]1CN(C)C(=O)c2ccc(NC(=O)c3ccc(F)cc3)cc2OC[C@H](C)N(C(=O)CN(C)C)C[C@@H]1C -20.6% [at 1.95 µM], CNC[C@H]1Oc2cc(-c3ccccc3F)ccc2S(=O)(=O)N([C@H](C)CO)C[C@H]1C 25.6%, C[C@@H]1CN([C@H](C)CO)C(=O)Cc2cc(NC(=O)C3CC3)ccc2O[C@@H]1CN(C)Cc1ccc(-c2ccccc2)cc1 43.1% [at 35 µM], CC(C)C#Cc1ccc2c(c1)O[C@H](CN(C)Cc1ccncc1)[C@@H](C)CN([C@H](C)CO)S2(=O)=O 51.9%, CO[C@H]1CN(C)C(=O)c2cc(NC(=O)Nc3ccccc3F)ccc2OC[C@@H](C)N(CC2CC2)C[C@@H]1C -19.6% [at 1.95 µM], CO[C@@H]1CN(C)C(=O)c2ccc(NC(C)=O)cc2OC[C@@H](C)N(Cc2cccc(F)c2)C[C@@H]1C 16.8%, CCS(=O)(=O)Nc1ccc2c(c1)C(=O)N(C)C[C@@H](OC)[C@H](C)CN(CC1CCCC1)[C@H](C)CO2 -10.9% [at 1.95 µM], C[C@@H]1CN([C@H](C)CO)S(=O)(=O)c2ccc(C#CCC3CCCC3)cc2O[C@H]1CN(C)C(=O)CC1CC1 15.9%, COc1cccc(NC(=O)N[C@H]2CC[C@H](CC(=O)Nc3ccc(-c4ccccc4)cc3)O[C@H]2CO)c1 32.5%, COc1cccc(-c2ccc3c(c2)O[C@@H](CN(C)Cc2cccnc2)[C@H](C)CN([C@H](C)CO)S3(=O)=O)c1 34.9%, C[C@@H]1CN([C@H](C)CO)C(=O)c2cccc(NC(=O)c3nc4ccccc4s3)c2O[C@H]1CN(C)Cc1ccc2c(c1)OCO2 20.2%, O=C(C[C@H]1C[C@H]2c3cc(NC(=O)C4CCC4)ccc3O[C@H]2[C@H](CO)O1)NCCc1ccccc1 -11.7% [at 1.95 µM], CCC(=O)N1C[C@H](C)[C@H](OC)CN(C)C(=O)c2ccc(NC(=O)Nc3ccc(Cl)cc3)cc2OC[C@H]1C 20%, Cc1ccccc1S(=O)(=O)NCC[C@H]1CC[C@H](NC(=O)Nc2cccc(Cl)c2)[C@H](CO)O1 6.17% [at 35 µM], CCC(=O)N[C@@H]1CC[C@@H](CC(=O)NCc2ccccc2F)O[C@@H]1CO -13% [at 8 µM], CCC(=O)N[C@@H]1CC[C@H](CC(=O)NCc2ccccc2F)O[C@@H]1CO -16.5% [at 8 µM], CCC(=O)N[C@H]1CC[C@H](CC(=O)NCc2ccccc2F)O[C@H]1CO -6.85% [at 0.5 µM], N#C[C@H]1[C@H](c2ccc(C#Cc3ccccc3F)cc2)[C@@H](CO)N1C(=O)C1CCC1 26.9%, C[C@@H]1CN([C@H](C)CO)S(=O)(=O)c2ccc(C#CC3CCCCC3)cc2O[C@@H]1CN(C)Cc1cccnc1 42.2%, CO[C@H]1CN(C)C(=O)c2ccc(NC(=O)c3ccc(F)cc3)cc2OC[C@H](C)N(C(=O)CN(C)C)C[C@@H]1C -12.9%, COc1ccccc1C#Cc1ccc2c(c1)O[C@@H](CN(C)Cc1cccnc1)[C@H](C)CN([C@H](C)CO)S2(=O)=O 35.7%, O=C(C[C@H]1C[C@@H]2c3cc(NC(=O)Nc4ccc(C(F)(F)F)cc4)ccc3O[C@@H]2[C@H](CO)O1)NCc1ccc2c(c1)OCO2 9.19%, C[C@@H]1CN([C@@H](C)CO)S(=O)(=O)c2ccc(C#CCC3CCCC3)cc2O[C@H]1CN(C)C(=O)c1ccccn1 25.9%, CO[C@H]1CN(C)C(=O)c2ccc(NC(=O)C3CC3)cc2OC[C@@H](C)N(Cc2cccc(F)c2)C[C@H]1C 15.9%, CO[C@H]1CN(C)C(=O)c2ccc(NC(=O)c3ccc(F)cc3)cc2OC[C@@H](C)N(C(=O)CN(C)C)C[C@@H]1C -6.76% [at 0.5 µM], C[C@H]1CN([C@@H](C)CO)S(=O)(=O)c2ccc(C#CC3CC3)cc2O[C@@H]1CN(C)Cc1cccnc1 36.4%, COc1ccccc1C#Cc1ccc2c(c1)O[C@@H](CN(C)Cc1ccncc1)[C@H](C)CN([C@H](C)CO)S2(=O)=O 34.5%, CO[C@@H]1CN(C)C(=O)c2cc(NC(C)=O)ccc2OC[C@@H](C)N(CCc2ccccc2)C[C@@H]1C 18.4%, CO[C@@H]1CN(C)C(=O)c2ccc(NC(=O)c3nc4ccccc4s3)cc2OC[C@H](C)N(Cc2ccncc2)C[C@H]1C 21.3%, COc1ccc(NC(=O)Nc2ccc3c(c2)[C@H]2C[C@H](CC(=O)N4CCc5ccccc5C4)O[C@@H](CO)[C@H]2O3)cc1 -11.6% [at 0.5 µM], CCCC(=O)Nc1ccc2c(c1)OC[C@@H](C)N(C(=O)Cc1cccnc1)C[C@@H](C)[C@H](OC)CN(C)C2=O -13.6% [at 1.95 µM], COCC(=O)N(C)C[C@@H]1Oc2cc(C#Cc3ccccc3)ccc2S(=O)(=O)N([C@@H](C)CO)C[C@@H]1C 7.66%, CO[C@@H]1CN(C)C(=O)c2ccc(NC(=O)c3nc4ccccc4s3)cc2OC[C@@H](C)N(Cc2cccnc2)C[C@@H]1C 29.5%, CO[C@H]1CN(C)C(=O)c2cc(NC(=O)c3ccccc3)ccc2OC[C@@H](C)N(C)C[C@H]1C 10.4%, Cc1ccc(S(=O)(=O)N2C[C@@H](O)COC[C@@H]3O[C@@H](CC(=O)NCC4CCCCC4)CC[C@H]32)cc1 22.7% [at 8 µM], Cc1ccc(S(=O)(=O)N2C[C@H](O)COC[C@H]3O[C@H](CC(=O)NCc4ccc(Cl)c(Cl)c4)CC[C@@H]32)cc1 26.4% [at 8 µM], COc1ccc(S(=O)(=O)N2C[C@@H](O)COC[C@H]3O[C@H](CC(=O)NCc4ccc(Cl)c(Cl)c4)CC[C@@H]32)cc1 33.9% [at 0.5 µM], C[C@H](CO)N1C[C@H](C)[C@H](CN(C)Cc2cccnc2)Oc2cc(C#CC3CCCCC3)ccc2S1(=O)=O 30.4%, C[C@@H]1CN([C@@H](C)CO)C(=O)Cc2cc(N(C)C)ccc2O[C@@H]1CN(C)Cc1ccc(-c2ccccc2)cc1 57.8%, C[C@@H]1CN([C@H](C)CO)C(=O)c2cc(-c3ccccc3)cnc2O[C@@H]1CN(C)Cc1ccccn1 -13.1% [at 1.95 µM], O=C(C[C@@H]1C[C@@H]2c3cc(NC(=O)Nc4ccc(C(F)(F)F)cc4)ccc3O[C@@H]2[C@H](CO)O1)NCc1ccc2c(c1)OCO2 9.21% [at 1.95 µM], CC(C)NC(=O)N[C@H]1CC[C@H](CC(=O)NCCCN(C)C)O[C@H]1CO -16.5% [at 1.95 µM], C[C@@H]1CN([C@H](C)CO)C(=O)c2c(c3ccccc3n2C)-c2ccccc2CO[C@@H]1CN(C)S(=O)(=O)c1cccc(F)c1 42% [at 35 µM]
